Values joined by “and” are separate entries in the source; they are usually repeats but may differ in a detail not shown here. Equal values may be shown once. About 79,000 compounds went through this panel and 15% of them were active in at least one assay; those are over-represented in the sample as a whole. Active and inactive are the calls of the source. Cut-off read from the data, not from the text of the source: active = growth inhibition above about 70%; inactive = the rest.
Experiment: NCI Yeast Anticancer Drug Screen. Data for the cln2 rad14 strain (AID 165);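 note: 0% = growth equal to vehicle treated cultures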
Details: S. cerevisiae cln2 rad14 strain, active compounds read high; at 50.0 µM unless noted
Procedure, shortened: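 The screen exposed genetically defined yeast (cln2 rad14) to test compounds and scored growth inhibition relative to vehicle-treated controls.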

Compound | growth inhibition
CCOC(=O)c1cc(C(O)C(O)C(O)CO)oc1C (stereo not given) | -13.1% (inactive)
CN=Nc1c(O)[nH]c2ccc(C)cc12 | -43.1% (inactive)
O/N=C/c1ccc(O)cc1 | -19.6% (inactive)
CCCCCC=C(C(=O)OCC)C(=O)OCC | 12.3% (inactive)
O=C(O)CCC(=O)c1ccc(F)cc1 | -0.95% (inactive)
C[C@H]1/C(=C/C(=O)OCCN(C)C)CC[C@H]2[C@H]1C(=O)C[C@H]1C(C)(C)[C@@H](O)CC[C@]21C | 13.8% (inactive)
Cc1cc(C)c([N+](=O)[O-])cc1N | 13.5% (inactive)
CC(=O)c1ccc2c(c1)NC(=O)CC(C)N2 (stereo not given) | -25.6% (inactive)
O=C(NCCCl)NC1C(O)OC(CO)C(O)C1O (stereo not given) | 76.5% (active)
NC(N)=N/N=C(\c1ccc(C(F)(F)F)cc1)c1ccc(Cl)c(Cl)c1 | 99.2% (active)
CCC(C)C(C#N)(CCN(CC)CC)c1ccccc1 (stereo not given) | 7.3% (inactive)
COCc1ccccc1-n1nccc1S(C)=O (stereo not given) | 4.1% (inactive)
CC(=O)OC[C@H](O)[C@@]1(O)CC[C@H]2[C@@H]3CCC4=CC(=O)C=C[C@]4(C)[C@H]3[C@@H](O)C[C@@]21C | 1.15% (inactive)
NC(CSCCB(O)O)C(=O)O (stereo not given) | -14.6% (inactive)
[N-]=[N+]=Nc1ccc2nc(N)nc(N)c2c1 | -33.9% (inactive)
Cc1ccc(S(=O)(=O)c2ccccc2)cc1 | 2.4% (inactive) and 1.35% (inactive)
Cc1cccc(Nc2nc(C)nc3[nH]cc(-c4ccccc4)c23)c1 | -53.2% (inactive)
CCOC(=O)C(CCc1ccccc1)(NC(C)=O)C(=O)OCC | -4.65% (inactive)
COC(=O)CC(NC(=O)OCc1ccccc1)C(=O)NCC(=O)Oc1ccc([N+](=O)[O-])cc1 (stereo not given) | 12.2% (inactive)
C[N+](C)(C)CC1CCC/C1=N\OC(=O)c1ccccc1 (stereo not given) | 12.8% (inactive)

Compound | growth inhibition
COc1ccc(C2=C(c3ccccc3)C(=O)C3(c4ccccc4)CC23c2ccc(OC)cc2)cc1 (stereo not given) | 1.85% (inactive)
CC(C)(Nc1ccccc1)C(=O)OC(C)(C)C(=O)Nc1ccccc1 | 2.05% (inactive)
c1cc2c(cc1C1=NNC(c3ccc4c(c3)OCO4)=NN1)OCO2 | 1.4% (inactive)
Nc1ccc2ncc(Nc3ccc(F)cc3)nc2c1 | 23.4% (inactive)
COc1cc(OC)c(C2SCC(=O)N2c2nnc(C(F)(F)F)s2)cc1OC (stereo not given) | 3.75% (inactive)
COc1ccc2ncccc2c1[N+](=O)[O-] | -14.5% (inactive)
CC(=O)c1cccc(NC(=O)Oc2cc(=O)oc3ccccc23)c1 | -4.6% (inactive)
O=C1C(=O)c2ccccc2C(O)=C1C1CCCCC1 | 5.55% (inactive)
COc1ccccc1C(=O)N/N=C/c1cccc([N+](=O)[O-])c1 | -11.7% (inactive)
C=C(c1ccccc1)C1ON(C)CCc2cc(OC)c(OC)cc21 (stereo not given) | 5.85% (inactive)
CC(=O)Nc1cccc(Br)c1 | -12.8% (inactive)
CC(=O)C12C[C@](C#N)(N3CCCCCC3)C1C=Cc1ccccc12 (stereo not given in full) | -51.5% (inactive)
CCOC(=O)O/C(=C\c1ccc(OC)cc1)c1c(OC(=O)OCC)n(C(=O)OCC)c2ccccc12 | 9.95% (inactive)
CC/C=C/C(CC)(C(=O)OCC)C(=O)OCC | -2% (inactive)
CCCCCCC(=O)OCC(=O)c1ccc(Br)cc1 | -115% (inactive)
CCC(C)(CC)c1ccc(C)cc1OC | 18.6% (inactive)
COCCN=Cc1ccc(N(C)C)cc1 | -26.4% (inactive)
O=C(C1=CCCCC1)c1ccc(-c2ccccc2)cc1 | -14.6% (inactive)
CCOC(=O)CCC(NC(=O)OCc1ccccc1)C(=O)NNC(=O)OC(C)(C)C (stereo not given) | 15.7% (inactive)
CC(=O)[CH-]C(=O)c1ccccc1.CC(=O)[CH-]C(=O)c1ccccc1.CC1(C)OCC(C2OC3OC(C)(C)OC3C2[O-])O1.CC1(C)OCC(C2OC3OC(C)(C)OC3C2[O-])O1.[Ti+4] (stereo not given) | 14.9% (inactive)

Reference: PubChem BioAssay (NCI)
